TDP1 cell CPT = growth inhibition of DT40 Tdp1-/-;hTDP1 cells with camptothecin (screen for TDP1 inhibitors). hit rate 12% among 420,000. Potency, µM (top dose mostly 46.2 µM), usual class: inhibitors. AID 686979. chicken DT40 Tdp1-/-;hTDP1 cells + 20 nM CPT, ATP luminescence, 48 h; note: nearly all actives have a fitted effect of over 55% in size
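Cell growth measured by CellTiter-Glo luminescence after a minimum 48 h, 37 C compound exposure with 20 nM CPT in Tdp1-knockout DT40 cells stably expressing hTDP1, seeded 400/well; qHTS titration format.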
HT1080-NT tox = kills 2HG-producing HT-1080-NT fibrosarcoma cells | HT-1080-NT fibrosarcoma viability, CellTiter-Glo ATP luminescence, 48 h | Potency, µM (highest dose often 46.1 µM), actives largely listed as cytotoxic | hit rate 1.6% among 360,000 | AID 686970;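 note: NT is the 2HG producing partner of a matched IDH1 knockdown line; nearly all actives have a fitted effect of over 55% in size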
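HT-1080-NT fibrosarcoma cells (2HG-overproducing), 750 cells/well in RPMI with 5% FBS, dosed after 2 h and incubated 48 h at 37C. CellTiter-Glo luminescence normalized to DMSO and no-cell wells; concentration-response curves fitted and classed.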
DT40 TDP1 no CPT = qHTS for Inhibitors of human tyrosyl-DNA phosphodiesterase 1 (TDP1): qHTS in cells in absence of CPT; DT40 Tdp1-/- hTDP1 cells, no CPT, ATP luminescence, 48 h; hit rate 15% among 420,000; Potency, µM (highest dose often 46.2 µM), most hits filed as inhibitors; AID 686978, 2013; note: nearly all actives have a fitted effect of over 55% in size
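Growth kinetics read by CellTiter-Glo luminescence after ≥48 hr at 37 °C. Cells: DT40 Tdp1-/- stably carrying human TDP1, 400 per well, compound exposure in the absence of CPT (DMSO vehicle).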
ELG1 DNA repair = blocks ELG1-dependent DNA repair in HEK293T cells. HEK293T ELG1-luciferase reporter, luminescence, 16 h; DNA damage induced by 5-fluorouridine. Potency, µM (highest dose often 46.1 µM), usual class: inhibitors. hit rate 2.3% among 330,000; note: nearly all actives have a fitted effect of over 55% in size
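DMSO vehicle served as the neutral condition. Each well held 2,000 cells given 5-fluorouridine plus compound; after 16 hr at 37 °C/5% CO2, ONE-Glo was added and luciferase measured 30 min later.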
IL-1B inflam inh = blocks inflammasome-driven IL-1 beta release | hit rate 4.7% among 360,000 | THP-1 LPS/ATP IL-1B secretion, AlphaLISA, 16 h; active compounds read low | activity change, % at 57.5 µM; in the data active = activity change below about -50%; inconclusive = mostly about -30% to -49%
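THP-1 cells pretreated 1 hr with compounds (up to 57.5 uM final), then stimulated with LPS (250 ng/mL final) plus ATP (1.25 mM final); secreted IL-1B measured by AlphaLISA after 16 hr, decreased signal indicating inhibition.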
HT1080 IDH1KD tx = kills HT-1080 cells with IDH1 knockdown; hit rate 2% among 360,000; AID 686971; HT-1080 IDH1 knockdown viability, ATP luminescence, 48 h; Potency, µM (titrated, usually from 46.1 µM), usual class: cytotoxic
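% activity derives from luminescence (CellTiter-Glo), normalised to DMSO and no-cell wells. HT-1080-IDH1KD cells, 750/well, had 48 h compound exposure at 37 °C.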
Each line names hits and unclear results; the compound was inactive in the other large screens. In the library only some 19% were active in any assay of this set; here they are far more common. Unless noted, calls come from the whole dose curve; as a rule, active = well fitted curve in the direction sought with a large enough effect; inconclusive = small, poorly fitted or top-dose-only effect, or another doubt; inactive = no such curve, though single readings can be large; an effect the other way counts as inactive or inconclusive.

COC(=O)COn1c(-n2nc(C)cc2C)nc2ccccc2c1=O	TDP1 cell CPT inconclusive, DT40 TDP1 no CPT inconclusive
CN1CCCC(OC(=O)c2ccccc2Br)C1 (stereo unspecified)	ELG1 DNA repair inconclusive
CCn1c2ccccc2c2cc(CN3CCN(S(C)(=O)=O)CC3)ccc21	TDP1 cell CPT 15µM, DT40 TDP1 no CPT 16µM, ELG1 DNA repair inconclusive
COc1ccc(OC)c(-c2csc(NC(=O)Cc3ccccc3OC)n2)c1	DT40 TDP1 no CPT inconclusive, IL-1B inflam inh inconclusive
Cc1cc(Nc2cccc(Cl)c2)nc2ccc(NC(=O)Cc3cccc(C(F)(F)F)c3)cc12	TDP1 cell CPT 9.2µM, DT40 TDP1 no CPT 7.3µM (no result: HT1080-NT tox, ELG1 DNA repair, IL-1B inflam inh, HT1080 IDH1KD tx)
CCOc1cc(OCC)cc(C(=O)N2CCC[C@H]2C(=O)N2CCC[C@H]2C(=O)N[C@@H](C)c2ccccc2)c1	TDP1 cell CPT inconclusive, DT40 TDP1 no CPT inconclusive (no result: ELG1 DNA repair)
CCN1C[C@@H]2[C@@H]3C(=O)N(Cc4ccccc4)C(=O)[C@@H]3[C@](CC)(C1=O)N2C(=O)c1ccc(F)cc1	none (no result: ELG1 DNA repair)
O=C(Nc1cccc(F)c1)N1CCCC2(CCN(C(=O)c3cccc(F)c3)CC2)C1	none (no result: HT1080-NT tox, ELG1 DNA repair, IL-1B inflam inh, HT1080 IDH1KD tx)
CCC(C)NCCOCCOc1ccc(Cl)c(C)c1C (stereo unspecified)	TDP1 cell CPT 14.6µM, HT1080-NT tox inconclusive, DT40 TDP1 no CPT 13µM, HT1080 IDH1KD tx 20.6µM
COc1ccc(C(=O)C(C)[n+]2ccc(C)c3ccccc32)cc1[N+](=O)[O-] (stereo unspecified)	TDP1 cell CPT 18µM, DT40 TDP1 no CPT 7.3µM
CCN(C)c1ccc(/C=N\n2nnnc2N)cc1	TDP1 cell CPT 7.3µM, HT1080-NT tox inconclusive, DT40 TDP1 no CPT 5.8µM, ELG1 DNA repair inconclusive, HT1080 IDH1KD tx 5.2µM
COc1ccc(C(=O)CSc2cc(C)nc3nc(C)nn23)cc1OC	HT1080-NT tox 16µM, ELG1 DNA repair inconclusive, IL-1B inflam inh -97, HT1080 IDH1KD tx 11µM
C/C(=N\N=C(N)N)c1ccc(Cl)cc1Cl	TDP1 cell CPT 8.2µM, HT1080-NT tox 13µM, DT40 TDP1 no CPT 16µM, IL-1B inflam inh -92, HT1080 IDH1KD tx 21µM
CCN(CC)C(=O)[C@H]1CC(CC(=O)NCC23CC4CC(CC(C4)C2)C3)C(=O)N2CCc3c([nH]c4ccc(OC)cc34)[C@]12C (stereo partly specified)	TDP1 cell CPT 21µM, DT40 TDP1 no CPT 13µM, ELG1 DNA repair 23µM, IL-1B inflam inh -55
CCn1nc(C)c(CN2CCC(Oc3ccc(C(=O)N4CCCC4)cc3)CC2)c1C	none
Cc1c(C(=O)N2CCc3ccccc3C2)oc2ccc(S(=O)(=O)N3CCCCCC3)cc12	TDP1 cell CPT 23µM, DT40 TDP1 no CPT 18µM, ELG1 DNA repair 16µM
Cc1ccccc1CN1[C@@H]2c3ccccc3C[C@@H]2OCCS1(=O)=O	TDP1 cell CPT inconclusive, HT1080-NT tox inconclusive, DT40 TDP1 no CPT 15.8µM
CCCN1CCC(=O)N([C@H](CSc2ccc(C)cc2)c2ccccc2)CC1	TDP1 cell CPT 16µM, DT40 TDP1 no CPT 8.2µM, ELG1 DNA repair inconclusive
Cc1cc(OCCN2CC(C)OC(C)C2)ccc1[N+](=O)[O-] (stereo unspecified)	TDP1 cell CPT inconclusive
COC(=O)c1cc(NC(=S)Nc2cc(Cl)cc(Cl)c2)cc(C(=O)OC)c1	TDP1 cell CPT 18µM, DT40 TDP1 no CPT inconclusive, ELG1 DNA repair inconclusive, IL-1B inflam inh -81
COc1ccc(-c2cc(C(=O)NCc3cccc(C(F)(F)F)c3)[nH]n2)c(C)c1	TDP1 cell CPT 26µM, DT40 TDP1 no CPT inconclusive (no result: ELG1 DNA repair)
COc1ccc(CNC(=O)c2cc(-c3ccc(C)c(C)c3)n[nH]2)cc1	TDP1 cell CPT inconclusive, DT40 TDP1 no CPT 16µM (no result: HT1080-NT tox, ELG1 DNA repair, IL-1B inflam inh, HT1080 IDH1KD tx)
O=c1ccn([C@@H]2O[C@H](CNCC3=Cc4cc(O)ccc4OC3)[C@@H](O)[C@H]2O)c(=O)[nH]1	none (no result: ELG1 DNA repair)
COc1ccc(OCC(=O)NC2CCSc3ccccc32)cc1 (stereo unspecified)	DT40 TDP1 no CPT inconclusive
CCOc1ccc(NC(=O)C2CCCN(S(=O)(=O)c3ccc(Br)s3)C2)cc1 (stereo unspecified)	none (no result: HT1080-NT tox, ELG1 DNA repair, IL-1B inflam inh, HT1080 IDH1KD tx)
Cc1ccc(S(=O)(=O)N2CC3C(=O)C[C@@H](c4ccccc4)N(S(=O)(=O)c4cccc(Cl)c4)C3CC2c2ccccc2)cc1 (stereo partly specified)	TDP1 cell CPT inconclusive, DT40 TDP1 no CPT 23µM (no result: ELG1 DNA repair)
CC(C)CC1OC(C(C)C)Cc2[nH]c(=S)[nH]c(=O)c21 (stereo unspecified)	TDP1 cell CPT inconclusive, DT40 TDP1 no CPT inconclusive (no result: ELG1 DNA repair)
